# Rows were chosen to be rich in hits. Some 2.5% of all compounds tested hit in one or more screens of this group.
# ULK1 primary – inhibitors of human ULK1 kinase; AlphaScreen Atg13 phosphorylation by ULK1, luminescence; 30,000 tested, 1.9% active; O75385; AID 1259251; inhibition, % at 5.96 µM; in the data active = inhibition above about 43%
# ASK1 inh – human ASK1 kinase inhibition, primary screen; AlphaScreen MKK6 phosphorylation by ASK1, luminescence; 22,000 tested, 0.99% active; Q99683; inhibition, % at 7.44 µM; in the data active = inhibition above about 35%
# Target sequence (Q99683 whole entry, looked up): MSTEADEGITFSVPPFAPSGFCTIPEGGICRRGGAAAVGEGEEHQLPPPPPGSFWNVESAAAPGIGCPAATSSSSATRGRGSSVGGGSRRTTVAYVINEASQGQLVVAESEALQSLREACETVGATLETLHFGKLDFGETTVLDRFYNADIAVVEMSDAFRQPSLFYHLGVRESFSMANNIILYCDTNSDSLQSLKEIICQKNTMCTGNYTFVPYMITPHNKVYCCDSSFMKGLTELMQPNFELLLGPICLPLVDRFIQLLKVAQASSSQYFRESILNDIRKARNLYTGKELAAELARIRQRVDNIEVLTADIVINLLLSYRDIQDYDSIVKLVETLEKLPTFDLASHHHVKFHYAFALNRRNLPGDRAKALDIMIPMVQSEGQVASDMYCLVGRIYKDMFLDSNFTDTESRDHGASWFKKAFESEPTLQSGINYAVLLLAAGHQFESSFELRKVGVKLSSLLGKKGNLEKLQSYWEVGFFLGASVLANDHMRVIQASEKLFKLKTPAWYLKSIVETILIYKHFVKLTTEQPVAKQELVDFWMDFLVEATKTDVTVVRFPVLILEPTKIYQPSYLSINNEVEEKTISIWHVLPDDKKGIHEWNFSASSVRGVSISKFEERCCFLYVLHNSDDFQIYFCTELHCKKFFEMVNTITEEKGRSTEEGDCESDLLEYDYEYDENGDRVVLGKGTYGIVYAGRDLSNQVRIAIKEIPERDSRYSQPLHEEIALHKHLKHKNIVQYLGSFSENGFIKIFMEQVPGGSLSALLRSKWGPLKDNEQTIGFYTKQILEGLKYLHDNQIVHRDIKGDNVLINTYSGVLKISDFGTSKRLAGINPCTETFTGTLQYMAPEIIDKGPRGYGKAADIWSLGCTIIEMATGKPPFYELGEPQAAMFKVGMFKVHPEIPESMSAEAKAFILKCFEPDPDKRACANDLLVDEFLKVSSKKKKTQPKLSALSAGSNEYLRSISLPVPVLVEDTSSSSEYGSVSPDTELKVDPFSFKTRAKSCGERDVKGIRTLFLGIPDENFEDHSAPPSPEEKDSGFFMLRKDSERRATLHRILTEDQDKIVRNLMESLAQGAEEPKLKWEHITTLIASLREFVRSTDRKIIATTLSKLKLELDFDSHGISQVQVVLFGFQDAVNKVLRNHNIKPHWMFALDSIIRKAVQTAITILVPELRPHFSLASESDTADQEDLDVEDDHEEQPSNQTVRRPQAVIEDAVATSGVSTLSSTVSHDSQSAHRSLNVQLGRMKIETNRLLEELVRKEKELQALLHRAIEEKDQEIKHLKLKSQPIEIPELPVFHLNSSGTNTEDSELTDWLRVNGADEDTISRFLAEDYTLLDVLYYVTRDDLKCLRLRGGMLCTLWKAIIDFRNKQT
# Hits are given with their value; - = inactive; . = no result shown.
SMILES,ULK1 primary,ASK1 inh
CC(C)(O)c1ccccc1CC[C@@H](SCC1(CC(=O)O)CC1)c1cccc(/C=C/c2ccc3ccc(Cl)cc3n2)c1,43,.
CC(=O)c1cccc(-c2nc(Nc3ccc(N4CCOCC4)cc3)c3ncn(C(C)C)c3n2)c1,55.7,-
CC(C)n1cnc2c(Nc3ccc4c(c3)OCO4)nc(N3CCC(N4CCOCC4)CC3)nc21,-,-
CC(=O)Nc1ccc(Nc2nc(NC3CCC(O)CC3)nc3c2ncn3-c2ccsc2)cc1 (stereo not given),44,-
CC(C)(C)OC(=O)N1CCC[C@@H](NC(=O)c2cccc(-n3cc(NC(=O)Cc4ccccc4)cn3)c2)C1,-,-
COc1cc2nc(-c3ccccc3)nc(NC3CCN(Cc4ccccc4)CC3)c2cc1OC,-,-
O=C(NCCN1CCOCC1)c1cccc(-n2ncc3c2CCC(Nc2ccccc2)C3)c1 (stereo not given),-,-
COc1ccc(-c2nc(Nc3ccc(N4CCOCC4)cc3)c3ncn(C(C)C)c3n2)cn1,-,-
O=C1NC(=O)/C(=C\c2ccc(-c3ccccc3[N+](=O)[O-])o2)N1,-,.
COc1ccc(Nc2nc(Nc3ccc(OCCN4CCCCC4)cc3)c3ncn(C(C)C)c3n2)cc1,57,-
Cc1cc(N)nc(Nc2ccc(-n3ccnc3)cc2)n1,-,-
CC(C)c1nnc(-c2cc3ccccc3n2CC(=O)NCc2ccc(F)cc2)o1,-,.
O=C(NC1CCN(Cc2ccccc2)CC1)c1cccc(Nc2ccccn2)n1,-,-
COc1ccc(Nc2nc(Nc3ccc(OCCN4CCCCC4)cc3)c3cc(OC)c(OC)cc3n2)cc1,-,-
CC(C)n1cnc2c(Nc3ccc(N4CCOCC4)cc3)nc(NCc3ccc4c(c3)OCO4)nc21,-,-
N#Cc1cc(-c2ccnc(Nc3ccc4cnccc4c3)n2)cc(N2CCOCC2)c1,-,-
COc1ccc(Nc2nccc(-c3cc(C#N)cc(N4CCOCC4)c3)n2)cc1,-,-
c1cc(N2CCOCC2)ccc1Nc1nc(NC2CC2)c2ncn(C3CCCCC3)c2n1,-,-
O=C(NCCN1CCOCC1)c1csc(Nc2ccc(C(F)(F)F)cc2)n1,-,-
Nc1cnn(-c2ccnc(Nc3ccc(N4CCOCC4)cc3)c2)c1,-,-
Cc1ccc(-c2cccc3cnc(Nc4cccc(C(=O)N5CCN(C)CC5)c4)nc23)cn1,62,-
c1cc(Nc2nc(NC3CC3)c3ncn(C4CCCCC4)c3n2)ncn1,44,-
CC(C)N(CCNC(=O)c1ccc(-c2ccc(N3CCOCC3)nc2)s1)C(C)C,-,-
O=S(=O)(Nc1ccc(Br)cc1)c1ccc2c(c1)OCCCO2,-,.
CC(=O)Nc1ccc(Nc2nc(NCc3cccnc3)nc3c2ncn3-c2ccsc2)cc1,55,-
SMILES,ULK1 primary,ASK1 inh
Cc1cnc(-c2ccc(N3CCOCC3)nc2)nc1Nc1ccccc1,43.9,-
Cc1cnc(CNC(=O)c2ccc3cncc(-c4ccccc4)c3n2)cn1,-,.
Cc1cnc(-c2ccccc2)nc1Nc1ccc(N2CCOCC2)cc1,-,-
CC(C)n1cnc2c(Nc3ccc(N4CCOCC4)cc3)nc(-c3ccc(C(N)=O)cc3)nc21,62.6,-
CCc1c[nH]c2ncnc(-c3ccc(NC(=O)Nc4cccc(C(=O)NC(C)C)c4)cc3)c12,-,-
COc1ccc2c(c1)C[C@H](C(=O)Nc1ccc(-c3cn[nH]c3)cc1OCCN(C)C)CO2,-,-
CC(C)n1cnc2c(NCc3ccccc3)nc(-c3ccc(C(N)=O)cc3)nc21,-,-
CC(=O)Nc1ccc(Nc2nc(NCc3cccnc3)nc3c2ncn3C(C)C)cc1,68,-
CN(C)CCCOc1cc(-c2cn[nH]c2)c(F)cc1NC(=O)C(N)c1cccc(F)c1 (stereo not given),-,-
O=C(NCc1cccc(C(F)(F)F)c1)c1cnc(Nc2ccccn2)s1,-,-
Cn1cc(-c2cccc3cnc(NC4CCN(C(=O)N5CCCC5)C4)nc23)cn1 (stereo not given),-,-
OC1CCC(Nc2nc(Nc3ccccc3)c3ncn(-c4ccsc4)c3n2)CC1 (stereo not given),-,-
Cc1ccc(-c2cccc3cnc(Nc4cccc(C(=O)N5CCCC5)c4)nc23)cn1,51,-
COCCNC(=O)c1ccc2cncc(-c3ccsc3)c2n1,53,.
c1nc2nc(-c3ccc(N4CCOCC4)nc3)nc(Nc3ccc(N4CCOCC4)cc3)c2[nH]1,-,-
CC(=O)Nc1ccc(Nc2nc(N3CCN(c4ccccn4)CC3)nc3nc[nH]c23)cc1,-,-
CC(=O)Nc1ccc(Nc2nc(-c3cccc(N)c3)nc3c2ncn3C(C)C)cc1,-,-
CCC1=NN(C(=O)c2ccccc2[N+](=O)[O-])C(O)(c2ccc(Cl)cc2)C1 (stereo not given),-,.
CC(C)NC(=O)c1cccc(NC(=O)Nc2ccc(-c3ncnc4[nH]ccc34)cc2)c1,47,-
Cc1ccc(-c2cccc3cnc(Nc4ccc(C(=O)N5CCOCC5)cc4)nc23)cn1,58,-
CC(C)n1cnc2c(Nc3ccc(N4CCOCC4)cc3)nc(-c3cccc(N)c3)nc21,-,-
COc1ccc2c(c1)CC(C(=O)Nc1ccc(-c3cn[nH]c3)cc1OC1CCNCC1)CO2 (stereo not given),-,-
O=C1c2cccc(O)c2C(=O)c2c(O)cccc21,-,.
COc1ccc(-c2nc(C)cc(Nc3ccc(N4CCOCC4)cc3)n2)cn1,-,-
CC(=O)Nc1ccc(Nc2nc(Nc3ccncc3)nc3c2ncn3C(C)C)cc1,66,-
SMILES,ULK1 primary,ASK1 inh
CC(C)n1cnc2c(NCc3cccnc3)nc(Nc3ccncc3)nc21,-,-
c1ccc(CN2CCC(Nc3ncnc4nc(Nc5ccncn5)[nH]c34)CC2)cc1,55,-
COc1ccc(CCNc2ncnc3nc(-c4c(C)noc4C)[nH]c23)cc1,-,-
CC(=O)Nc1ccc(Nc2nc(-c3ccc(N4CCOCC4)nc3)nc3c2ncn3C(C)C)cc1,43.8,-
NC(=O)c1ccc(-c2nc(Nc3ccc(N4CCOCC4)cc3)c3ncn(Cc4ccc(C(F)(F)F)cc4)c3n2)cc1,-,-
COc1ccc(CCNc2nc(Nc3ccccc3)nc3c2ncn3C2CCCCC2)cc1,-,-
COc1ccc(-c2nc(Nc3ccc(NC(C)=O)cc3)c3ncn(C(C)C)c3n2)cn1,50.4,-
COc1ccc(CCNc2nc(Nc3nccc4ccccc34)nc3nc[nH]c23)cc1,-,-
c1ccc(Nc2nc(NC3CC3)c3ncn(C4CCCCC4)c3n2)nc1,-,-
c1ccc(CN2CCC(Nc3nc(Nc4ccncn4)nc4c3ncn4-c3ccsc3)CC2)cc1,-,-
CCN1CCN(c2cc(C#N)cc(-c3ccnc(Nc4ccc(N5CCOCC5)cc4)n3)c2)CC1,52.9,-
COc1ccc(CNc2nc(Nc3ccc(OC)cc3)nc3c2ncn3C(C)C)cc1,-,-
c1cc(N2CCOCC2)ccc1Nc1nc(Nc2ccc(N3CCOCC3)cc2)c2ncn(C3CCCCC3)c2n1,53,-
Oc1ccc(CCNc2nc(N3CCN(Cc4ccc5c(c4)OCO5)CC3)nc3c2ncn3C2CCCCC2)cc1,-,-
Cc1ncn(-c2ccc(Nc3nccc(-c4ccc(C#N)c(NCc5ccccc5)c4)n3)cc2)n1,-,-
COc1ccc(CCNc2nc(N3CCN(Cc4ccc5c(c4)OCO5)CC3)nc3nc[nH]c23)cc1,-,-
Cc1cc(NCCO)nc(-c2ccc(C(=O)NC3CC3)cc2)n1,-,-
Cc1ccc(-c2cccc3cnc(Nc4ccc(C(=O)N5CCN(C)CC5)cc4)nc23)cn1,58,-
CC(C)n1cnc2c(Nc3ccc4c(c3)OCO4)nc(Nc3nc4ccccc4n3C)nc21,-,-
CC(C)n1cnc2c(Nc3ccccc3)nc(-c3ccc(C(N)=O)cc3)nc21,68,-
